The results in this text go back to PMC5540273 (PLoS ONE, 2017).
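Note: KINOMEscan kinase panel screen.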

In one test the test system is CHEK1. The settings on record: concentration: 1 μM, replicates: in singlicate; n = 1.
As to `COc1ccc(Nc2nccc(N3CCC(NC(=O)c4cc5ccccc5s4)C3)n2)cc1` (stereo not drawn) [GSK1379738], the “%Inh” value came out at 100%.

With `Cc1ccc(-c2nc(Nc3ccncc3)c3ccccc3n2)s1` [GSK189015], the “%Inh” value worked out at 22%.

Regarding `Cn1cncc1C(=O)NC1CCN(c2ccnc(Nc3ccc(F)cc3)n2)C1` (stereo not drawn) [GSK1379717], the “%Inh” value was found to be 0%.

For `COc1ccc(Nc2nccc(N3CCC(NC(=O)C(C)c4ccc(Cl)cc4)C3)n2)cc1` (stereo not drawn) [GSK1379735], the “%Inh” value came to 26%.

For the compound `COc1nccc(-c2c(-c3ccc(F)cc3)ncn2CCCN2CCOCC2)n1` [SB-282852], the “%Inh” value was determined as 0%.

Turning to `Cc1ccccc1Cn1ccn2c(=O)cc(N3CCOCC3)nc12` [GSK2269905], the “%Inh” value is recorded as 0%.

In the case of `CS(=O)(=O)CCNCc1nc(-c2ccc3ncnc(Nc4ccc5c(cnn5Cc5ccccc5)c4)c3c2)cs1.Cl.Cl` [GW569716], the “%Inh” value is given as 0%.

For the compound `O=C1NC(=O)C(c2ccc(Cl)cc2)=C1Nc1ccc(O)cc1` [SB-340867], the “%Inh” value was 0%.

`Cc1cccc2c(-c3ccncn3)c(-c3ccc(F)cc3)nn12` [GW515532]: the “%Inh” value was 5%.

`Cn1cncc1-c1cc2c(Nc3ccc(OCc4ccccc4)cc3)ncnc2cn1` [GW281179]: the “%Inh” value was 2%.

As to `CCn1c(-c2ccccc2)nc2cnccc21` [SB-733416], the “%Inh” value amounted to 29%.

`Nc1ncnc2occ(-c3ccc4c(c3)CCN4C(=O)Cc3cc(F)ccc3F)c12` [GSK2645446]: the “%Inh” value was 0%.

Regarding `c1ccc(-c2ccnc3[nH]ccc23)cc1` [SB-693578], the “%Inh” value turned out to be 12%.

On to `O=C(Nc1n[nH]c2cc(-c3ccsc3)ccc12)C1CC1` [SB-732932], for which the “%Inh” value is 0%.

In the case of `COc1ccc(Nc2nccc(NCCNC(=O)Nc3cc(C)ccc3C)n2)cc1` [GSK1379899], the “%Inh” value is reported as 5%.

As for `Cc1ccc(NC(=O)Nc2ccccc2F)cc1-c1ccc(C(=O)Nc2ccncc2)cc1` [GSK1398477], the “%Inh” value is recorded as 5%.

As to `Cl.Cl.Cl.N#Cc1ccc(CCNc2nccc(-c3cccc(CN4CCNCC4)c3)n2)cc1` [GSK2137462], the “%Inh” value worked out at 0%.

Consider `O=C1NC(=O)C(c2ccc(Cl)cc2)=C1Nc1cccc(Cl)c1` [SB-317651], for which the “%Inh” value turned out to be 0%.

For the compound `Cc1ccccc1-c1cc(-c2c[nH]nc2-c2ccccn2)ccn1` [GW680061], the “%Inh” value turned out to be 85%.

In the case of `Fc1ccc(-c2nc3n(c2-c2ccncc2)CCS3)cc1` [GI98581], the “%Inh” value was 0%.

As for `CC(C)c1ccc(O)cc1Nc1ccnc2ccc(C(F)(F)F)cc12` [GW482059], the “%Inh” value was 14%.

For the compound `CC(=O)c1cccc(NC(=O)NC2CCN(c3ccnc(Nc4ccc(F)cc4)n3)C2)c1` (stereo not drawn) [GSK1379710], the “%Inh” value stood at 10%.

Take `Cc1nccc(-c2c(-c3ccc(F)cc3)ncn2CCCN2CCOCC2)n1.Cl` [SB-282975]: the “%Inh” value amounted to 7%.

Take `O=C(Nc1n[nH]c2nc(-c3ccco3)c(Br)cc12)C1CCN(Cc2ccccc2)C1.O=C(O)[C@H](O)[C@@H](O)C(=O)O` (stereo not drawn) [SB-742034]: the “%Inh” value amounted to 16%.

As to `O=c1cc(N2CCOCC2)nc2n(Cc3cccc(Cl)c3Cl)c3ccccc3n12` [GSK2299009], the “%Inh” value was 3%.

Consider `Cn1cnc2c(N)ncnc21` [SKF-97623], for which the “%Inh” value is 0%.

Turning to `CNCc1ccc2nc(NC(=O)c3ccc(C(C)(C)C)cc3)cn2c1`, the “%Inh” value is 5%.

Turning to `COc1ccc(CSc2nnc(-c3ccc4nccn4c3)o2)cc1C(F)(F)F`, the “%Inh” value stood at 23%.

Take `O=C(Nc1n[nH]c2nc(-c3cccs3)c(Br)cc12)C1CCCC1` [SB-743341]: the “%Inh” value is 9%.

On to `Nc1nccc(-c2c(-c3ccc(F)cc3)ncn2C2CCN(Cc3ccccc3)CC2)n1` [SB-219980], for which the “%Inh” value is 0%.

`Cc1ccc(NC(=O)Nc2ccc(Cl)c(C(F)(F)F)c2)cc1-c1ccc(C(=O)Nc2ccncc2)cc1` [GSK1398470]: the “%Inh” value worked out at 0%.

Regarding `COc1ccc(CSc2nnc(-c3ccc4c(c3)CCO4)o2)cc1`, the “%Inh” value worked out at 0%.

Turning to `NS(=O)(=O)c1cccc(N/C=C2\C(=O)Nc3ccc(S(=O)(=O)Cc4c(Cl)cccc4Cl)cc32)c1` [GSK398099], the “%Inh” value amounted to 6%.

With `CNc1nc(-c2ccc3c(N)n[nH]c3c2)cc(N2C[C@@H](C(=O)NC3CCCCC3)OC[C@H]2C)n1` [GSK2375584], the “%Inh” value is recorded as 7%.

On to `CS(=O)(=O)Cc1ccc(Nc2nccc(-c3c(-c4cccc(NC(=O)C5CCCCC5)c4)nn4ncccc34)n2)cc1` [GSK350559], for which the “%Inh” value was 12%.

For `COC(=O)c1cccc(NC(=O)NC2CCN(c3ccnc(Nc4ccc(OC)cc4)n3)C2)c1` (stereo not drawn) [GSK1379746], the “%Inh” value turned out to be 0%.

The next test deals with CHEK2. Particulars: concentration: 1 μM, replicates: in singlicate; n = 1.
Turning to `COc1ccc(Nc2nccc(N3CCC(NC(=O)c4cc5ccccc5s4)C3)n2)cc1` (stereo not drawn) [GSK1379738], the “%Inh” value is on record as 0%.

Turning to `Cc1ccc(-c2nc(Nc3ccncc3)c3ccccc3n2)s1` [GSK189015], the “%Inh” value is listed as 0%.

Take `Cn1cncc1C(=O)NC1CCN(c2ccnc(Nc3ccc(F)cc3)n2)C1` (stereo not drawn) [GSK1379717]: the “%Inh” value was 0%.

On to `COc1ccc(Nc2nccc(N3CCC(NC(=O)C(C)c4ccc(Cl)cc4)C3)n2)cc1` (stereo not drawn) [GSK1379735], for which the “%Inh” value stood at 0%.

Regarding `COc1nccc(-c2c(-c3ccc(F)cc3)ncn2CCCN2CCOCC2)n1` [SB-282852], the “%Inh” value stood at 0%.

For `Cc1ccccc1Cn1ccn2c(=O)cc(N3CCOCC3)nc12` [GSK2269905], the “%Inh” value stood at 0%.

For `CS(=O)(=O)CCNCc1nc(-c2ccc3ncnc(Nc4ccc5c(cnn5Cc5ccccc5)c4)c3c2)cs1.Cl.Cl` [GW569716], the “%Inh” value is reported as 57%.

Turning to `O=C1NC(=O)C(c2ccc(Cl)cc2)=C1Nc1ccc(O)cc1` [SB-340867], the “%Inh” value was 0%.

`Cc1cccc2c(-c3ccncn3)c(-c3ccc(F)cc3)nn12` [GW515532]: the “%Inh” value is given as 0%.

In the case of `Cn1cncc1-c1cc2c(Nc3ccc(OCc4ccccc4)cc3)ncnc2cn1` [GW281179], the “%Inh” value is 0%.

As to `CCn1c(-c2ccccc2)nc2cnccc21` [SB-733416], the “%Inh” value is 0%.

Take `Nc1ncnc2occ(-c3ccc4c(c3)CCN4C(=O)Cc3cc(F)ccc3F)c12` [GSK2645446]: the “%Inh” value turned out to be 21%.

With `c1ccc(-c2ccnc3[nH]ccc23)cc1` [SB-693578], the “%Inh” value was 0%.

Consider `O=C(Nc1n[nH]c2cc(-c3ccsc3)ccc12)C1CC1` [SB-732932], for which the “%Inh” value is reported as 0%.

For the compound `COc1ccc(Nc2nccc(NCCNC(=O)Nc3cc(C)ccc3C)n2)cc1` [GSK1379899], the “%Inh” value amounted to 86%.

As to `Cc1ccc(NC(=O)Nc2ccccc2F)cc1-c1ccc(C(=O)Nc2ccncc2)cc1` [GSK1398477], the “%Inh” value is recorded as 0%.

Take `Cl.Cl.Cl.N#Cc1ccc(CCNc2nccc(-c3cccc(CN4CCNCC4)c3)n2)cc1` [GSK2137462]: the “%Inh” value was 0%.

As to `O=C1NC(=O)C(c2ccc(Cl)cc2)=C1Nc1cccc(Cl)c1` [SB-317651], the “%Inh” value was found to be 0%.

As for `Cc1ccccc1-c1cc(-c2c[nH]nc2-c2ccccn2)ccn1` [GW680061], the “%Inh” value came to 4%.

Turning to `Fc1ccc(-c2nc3n(c2-c2ccncc2)CCS3)cc1` [GI98581], the “%Inh” value is on record as 0%.

Turning to `CC(C)c1ccc(O)cc1Nc1ccnc2ccc(C(F)(F)F)cc12` [GW482059], the “%Inh” value was found to be 0%.

As for `CC(=O)c1cccc(NC(=O)NC2CCN(c3ccnc(Nc4ccc(F)cc4)n3)C2)c1` (stereo not drawn) [GSK1379710], the “%Inh” value was determined as 33%.

For the compound `Cc1nccc(-c2c(-c3ccc(F)cc3)ncn2CCCN2CCOCC2)n1.Cl` [SB-282975], the “%Inh” value stood at 14%.

Regarding `O=C(Nc1n[nH]c2nc(-c3ccco3)c(Br)cc12)C1CCN(Cc2ccccc2)C1.O=C(O)[C@H](O)[C@@H](O)C(=O)O` (stereo not drawn) [SB-742034], the “%Inh” value worked out at 0%.

On to `O=c1cc(N2CCOCC2)nc2n(Cc3cccc(Cl)c3Cl)c3ccccc3n12` [GSK2299009], for which the “%Inh” value is given as 0%.

Regarding `Cn1cnc2c(N)ncnc21` [SKF-97623], the “%Inh” value is listed as 24%.

In the case of `CNCc1ccc2nc(NC(=O)c3ccc(C(C)(C)C)cc3)cn2c1`, the “%Inh” value was found to be 0%.

As for `COc1ccc(CSc2nnc(-c3ccc4nccn4c3)o2)cc1C(F)(F)F`, the “%Inh” value amounted to 17%.

On to `O=C(Nc1n[nH]c2nc(-c3cccs3)c(Br)cc12)C1CCCC1` [SB-743341], for which the “%Inh” value was 9%.

Regarding `Nc1nccc(-c2c(-c3ccc(F)cc3)ncn2C2CCN(Cc3ccccc3)CC2)n1` [SB-219980], the “%Inh” value is 8%.

`Cc1ccc(NC(=O)Nc2ccc(Cl)c(C(F)(F)F)c2)cc1-c1ccc(C(=O)Nc2ccncc2)cc1` [GSK1398470]: the “%Inh” value was 0%.

For `COc1ccc(CSc2nnc(-c3ccc4c(c3)CCO4)o2)cc1`, the “%Inh” value turned out to be 0%.

`NS(=O)(=O)c1cccc(N/C=C2\C(=O)Nc3ccc(S(=O)(=O)Cc4c(Cl)cccc4Cl)cc32)c1` [GSK398099]: the “%Inh” value was determined as 0%.

For `CNc1nc(-c2ccc3c(N)n[nH]c3c2)cc(N2C[C@@H](C(=O)NC3CCCCC3)OC[C@H]2C)n1` [GSK2375584], the “%Inh” value is 27%.

For the compound `CS(=O)(=O)Cc1ccc(Nc2nccc(-c3c(-c4cccc(NC(=O)C5CCCCC5)c4)nn4ncccc34)n2)cc1` [GSK350559], the “%Inh” value stood at 0%.

For `COC(=O)c1cccc(NC(=O)NC2CCN(c3ccnc(Nc4ccc(OC)cc4)n3)C2)c1` (stereo not drawn) [GSK1379746], the “%Inh” value is given as 0%.
